Bioassay records: PubChem BioAssay, National Center for Advancing Translational Sciences (NCATS)
Rows were chosen to be rich in hits. Some 7.5% of all compounds tested hit in one or more screens of this group.
Gal4-VP16 FLuc – VP16 counterscreen qHTS for inhibitors of ROR gamma transcriptional activity | Drosophila S2 Gal4-VP16 UAS-luciferase, luminescence, 20 h | Potency, µM (series often up to 53.6 µM), most hits filed as inhibitors | 3.5% of 310,000 active;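 note: Gal4-VP16 expression switched on by copper sulfate through the metallothionein promoter; nearly all actives have a fitted effect of over 50% in size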
TSHR antagonist – Antagonists of the Thyroid Stimulating Hormone Receptor: HTS campaign; Thyrotropin receptor (Homo sapiens), P16473; TSHR-expressing cells, TSH-stimulated cAMP HTRF, 2 h; hits give low values; activity change, negative = inhibition, % at 11.5 µM; 0.2% of 330,000 active; AID 504810, 2011;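 active = activity change below a set negative limit, meaning inhibition stronger than a set level, cut at about -70% in these data; inconclusive = activity change between two set negative limits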
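Competitive HTRF cAMP read-out (cryptate anti-cAMP antibody, cAMP-d2; 30 min, room temperature) in freshly harvested TSHR cells. Compounds added before TSH at EC80 (4nM final), followed by 2 hours' incubation at 37 deg C.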
ELG1 repair inh – qHTS screen for small molecules that inhibit ELG1-dependent DNA repair in human embryonic kidney (HEK293T) cells expressing luciferase-tagged ELG1 | HEK293T ELG1-luciferase reporter, luminescence, 16 h; DNA damage induced by 5-fluorouridine | Potency, µM (titrated, usually from 46.1 µM), actives largely listed as inhibitors | 2.3% of 330,000 active; note: nearly all actives have a fitted effect of over 55% in size
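Step one: seed 2,000 cells per well. Step two: pin-transfer compound or DMSO alongside 5-fluorouridine. Step three: incubate 16 hr, 37 °C, 5% CO2. Step four: add ONE-Glo, wait 30 min, read luminescence.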
RORgamma inh – qHTS for inhibitors of ROR gamma transcriptional activity; Nuclear receptor ROR-gamma (Mus musculus), P51450; Drosophila S2 Gal4-RORgamma UAS-luciferase reporter, 20 h; Potency, µM (doses to about 53.6 µM), hits mostly inhibitors; 5.4% of 310,000 active; note: nearly all actives have a fitted effect of over 60% in size
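Schneider cells (Drosophila), stable Gal4 DBD–ROR gamma + UAS-luc; 1 hr cmpd preincubation; Cu2+ induction 700 uM final; 20 hr ambient; luminescence.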
B2AR arrestin – qHTS assay of beta-arrestin-biased ligands of beta2-adrenergic receptor; Potency, µM (doses to about 46.1 µM), most hits filed as activators; beta-arrestin recruitment to beta2AR, cell-based reporter; AID 492947, 2010; 0.02% of 330,000 active; Beta-2 adrenergic receptor (Homo sapiens), P07550; note: nearly all actives have a fitted effect of over 65% in size
Target sequence (P07550 whole entry, looked up): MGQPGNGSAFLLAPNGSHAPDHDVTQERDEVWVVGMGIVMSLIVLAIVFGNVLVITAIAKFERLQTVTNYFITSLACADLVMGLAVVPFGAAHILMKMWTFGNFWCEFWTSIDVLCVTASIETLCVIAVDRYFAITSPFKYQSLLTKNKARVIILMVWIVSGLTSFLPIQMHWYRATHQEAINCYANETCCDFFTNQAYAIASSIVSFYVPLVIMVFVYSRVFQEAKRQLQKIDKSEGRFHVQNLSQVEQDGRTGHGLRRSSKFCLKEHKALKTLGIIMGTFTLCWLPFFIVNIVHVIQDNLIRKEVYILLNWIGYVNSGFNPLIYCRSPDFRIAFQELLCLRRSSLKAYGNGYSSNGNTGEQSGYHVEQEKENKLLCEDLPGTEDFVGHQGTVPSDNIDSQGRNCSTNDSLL
Numbers stand for hits; - = inactive; ? = inconclusive; . = no result given; [ ] = remark or other dose. Unless noted, calls come from the whole dose curve; as a rule, active = well fitted curve in the direction sought with a large enough effect; inconclusive = small, poorly fitted or top-dose-only effect, or another doubt; inactive = no such curve, though single readings can be large; an effect the other way counts as inactive or inconclusive.

SMILES	Gal4-VP16 FLuc	TSHR antagonist	ELG1 repair inh	RORgamma inh	B2AR arrestin
Cc1cc(C(F)(F)F)nc(SCCN2CCCCC2)c1C#N	-	-	-	-	-
CCOc1cc(C(=O)NC(=S)Nc2nc(C)cc(C)n2)cc(OCC)c1OCC	?	-	?	11µM	-
Cc1ccccc1NC(=O)CN1C(=S)NC(C)(C)CC1C (stereo unspecified)	?	-	-	?	-
CC1(C)CCC[C@@]2(C)C1CC[C@@](C)(O)[C@@H]2CC[C@@](C)(O)C1CO1 (stereo partly specified)	-	.	.	-	.
Cn1cccc1/C=N/NC(=O)c1cc2ccccc2cc1O	2µM	-	?	1.4µM	-
O=C1CCc2cc(S(=O)(=O)NCCC(=O)NC3CCCCC3)ccc2N1	-	-	-	-	-
CCN(CC)c1ccc(NC(=S)NCC2CCCO2)cc1 (stereo unspecified)	13µM	-	-	14µM	-
CC(=O)c1ccc(C2C=CC(O)C(CO)O2)cc1 (stereo unspecified)	-[10 µM]	.	.	-[10 µM]	.
CCCCNC(=S)NC(=O)c1ccccc1Br	11.2µM	-	?	7.94µM	-
COc1ccc(N2CCN(C(=O)[C@H](C)NC(=O)c3ccccc3Cl)CC2)cc1	-	-99	-	-	-
Cc1cc(C(=O)N/N=C/c2ccc(C)o2)c2ccccc2n1	?	-	-	?	-
COc1cccc(-c2nnc(NC(=O)c3ccc(S(=O)(=O)N4CC(C)OC(C)C4)cc3)o2)c1 (stereo unspecified)	1µM	-	2.59µM	0.562µM	-
CC1(C)CC(=O)C2=C(C1)O[C@@]1(CCCCN3C(=O)c4ccccc4C3=O)Cc3cc(C#N)ccc3C2O1	-[10 µM]	.	.	-[10 µM]	-[9.22 µM]
CC(=O)c1ccc(-c2ccc(C(=O)Nc3nc(-c4ccccn4)cs3)o2)cc1	.	-	18.3µM	.	-
CCCCOc1cccc(C(=O)NC(=S)Nc2cccnc2)c1	?	-	-	11µM	-
C[C@H](CO)N1C[C@H](C)[C@@H](CN(C)C(=O)Nc2ccc3c(c2)OCO3)Oc2ccc(NS(=O)(=O)c3ccccc3)cc2C1=O	.	-	-	.	-
CCNC(=S)N/N=C(\C)c1cc2ccccc2o1	7.9µM	-	?	3.5µM	-
CCOc1ccccc1CNc1nnnn1C	-	-	-	-	-
Cc1cc(C)nc(NC(=S)Nc2ccc(F)cc2F)c1	-	-	-	0.708µM	-
Cc1sc2ncn(CC(=O)NCCCC(=O)N3CCCCC3)c(=O)c2c1C	-	-	-	-	-
C=C(C)COc1ccc(-c2[nH]ncc2Oc2ccccc2OC)c(O)c1	?	.	.	11.2µM	.
O=[N+]([O-])c1ccc(Cl)c2cccnc12	-	-	-	-	-
CCn1c(C)nc2cc(C(=O)NNC(=O)[C@@H](NC(=O)c3cc(OC)cc(OC)c3)C(C)C)ccc21	.	-	-	.	-
O=C(CCCN1C(=O)/C(=C/c2ccccc2Cl)SC1=S)NNC(=O)c1ccccc1Cl	2.8µM	-	?	1µM	-
CCn1c2ccccc2c2cc(/C=N/n3cnnc3)ccc21	?	-	-	-	-
SMILES	Gal4-VP16 FLuc	TSHR antagonist	ELG1 repair inh	RORgamma inh	B2AR arrestin
CCn1c(CSc2nc3ccccc3s2)nnc1SCC(=O)c1ccc(O)c(O)c1	-	-	?	14.1µM	-
CCCCOC1(c2ccccc2)NC(=S)NN=C1c1ccccc1 (stereo unspecified)	?	-	-	10µM	-
Oc1ccc(Br)cc1/C=N/n1c(-c2ccccc2)n[nH]c1=S	.	-	-	.	-
CCCC(CCC)C(=O)Nc1ccc2c(c1)N(C(=O)CCN1CCN(C)CC1)c1ccccc1CC2	-	-	-	-	-
c1ccc2sc(-c3ccc4c(c3)OCO4)nc2c1	2.24µM	-	?	?	-
CCCS(=O)(=O)c1nnnn1-c1cccc(OC)c1	4.5µM	-	?	1.8µM	-
CN(C)c1ccc(/C=N/NC(=O)Cn2nnc3ccccc32)cc1	-	-	?	-	-
Cc1cc(Cl)ccc1NC(=S)NC(C)(C)C	15.8µM	-	?	2µM	-
Cn1ncc(Br)c1NC(=O)CSc1ccc(Cl)cc1	-	-	7.3µM	-	-
CCN(CC)S(=O)(=O)c1ccc(N/N=C(\C)c2ccc(OC)cc2O)nc1	2.51µM	-	-	0.708µM	?
O=C(Nc1ncccc1O)c1cccc(S(=O)(=O)N2CCCc3ccccc32)c1	.	-	-	.	-
COCCn1c(CN2CCc3ccccc3C2)nc2c1c(=O)n(C)c(=O)n2C	-	-	6.5µM	-	-
COc1ccc(C(=O)CC(=O)C(=O)Nc2ccc(C)cc2Cl)cc1	-	-	-	-	-
O=C(NN=C1CCN(Cc2ccccc2)CC1)c1cc2ccccc2cc1O	-	-	-	-	-
Cc1[nH]c(-c2ccccn2)nc(=S)c1Cl	?	-	?	10µM	-
CCc1ccc(/C=N/NC(=O)c2ccccn2)cc1	?	-	?	10µM	-
CCOC(=O)[C@H]1[C@H]2COc3ccc(C)cc3[C@@H]2N2C(=O)c3cc(Br)ccc3NC(=O)[C@@]12C	.	-	-	.	-
CCCCCN(C(=O)CCC(=O)OCC(=O)Nc1cccc(SC)c1)c1c(N)n(CCCC)c(=O)[nH]c1=O	.	-	-	.	-
CCCCCCCC/C=C\CCCCCCCC(=O)NCCCC(=O)O	-	.	.	-	.
O=C(Nc1cccc(S(=O)(=O)N2CCCC2)c1)c1ccc2ccccc2n1	-	-	21µM	-	-
c1ccc2c(c1)CC1(CCCC1)n1nnnc1-2	-	-	-	0.71µM	-
COc1ccc(N2C(=S)N=C(Nc3ccccc3)C23CCCCC3)cc1	-	-	-	?	-
CC(C)[C@@H]1CC[C@@H](C)c2c(-c3ccccc3)n[nH]c21	?	-	-	16µM	-
CCOC(=O)c1ccc2c(c1)N(Cc1ccccc1C)C(=O)c1ccccc1S2=O (stereo unspecified)	22µM	-	16µM	-	-
O=C(/C=C/c1cccc(C(F)(F)F)c1)NNC(=O)c1ccncc1	.	-	-	.	-
O=C1C2C3c4ccccc4C(c4ccccc43)[C@@H]2c2nc3ccccc3n21 (stereo partly specified)	-	-	?	11.2µM	-
CCC1=NN(C(=O)Cc2ccc(OC)cc2)C(O)(C(F)(F)F)C1 (stereo unspecified)	?	-	-	11µM	-
Cc1cccc(NC(=O)c2ccc(S(=O)(=O)N(C)C)cc2)n1	-	-	-	?	-
CCN(CC)S(=O)(=O)c1ccc2c(c1)nc(SCC(N)=O)n2-c1ccc(OC)cc1	-	-	?	-	-
O=C(NCc1ccccc1)C(=O)Nc1nc(C23CC4CC(CC(C4)C2)C3)cs1	7.1µM	-	?	7.9µM	-
